The supplement of paper PMC12067093, “Discovery and optimisation of a covalent ligand for TRIM25 and its application to targeted protein ubiquitination” (Chemical Science, 2025)
The full data set covers some 21,000 targets. This sample favours those with the largest changes.

Compound: CC1Cc2ccccc2N1C(=O)C1CCCN(C1)C(=O)CCl (mixture of isomers) [TRIM25 ligand 11 (diastereomer mixture)]
Experiment: probe-labelled cysteine peptide fold change vs DMSO (competition) (log2 fold change); higher = less target engagement (more negative = stronger competition)
Details: THP-1, incubation time: 4 h
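Note: competitive chemoproteomic profiling in live THP-1 cells with an iodoacetamide desthiobiotin (IA-DTB) probe, comparing probe-labelled peptide intensities in compound-treated cells against DMSO-treated controls.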

Chain of UniProt O75694 (O75694 whole entry, looked up): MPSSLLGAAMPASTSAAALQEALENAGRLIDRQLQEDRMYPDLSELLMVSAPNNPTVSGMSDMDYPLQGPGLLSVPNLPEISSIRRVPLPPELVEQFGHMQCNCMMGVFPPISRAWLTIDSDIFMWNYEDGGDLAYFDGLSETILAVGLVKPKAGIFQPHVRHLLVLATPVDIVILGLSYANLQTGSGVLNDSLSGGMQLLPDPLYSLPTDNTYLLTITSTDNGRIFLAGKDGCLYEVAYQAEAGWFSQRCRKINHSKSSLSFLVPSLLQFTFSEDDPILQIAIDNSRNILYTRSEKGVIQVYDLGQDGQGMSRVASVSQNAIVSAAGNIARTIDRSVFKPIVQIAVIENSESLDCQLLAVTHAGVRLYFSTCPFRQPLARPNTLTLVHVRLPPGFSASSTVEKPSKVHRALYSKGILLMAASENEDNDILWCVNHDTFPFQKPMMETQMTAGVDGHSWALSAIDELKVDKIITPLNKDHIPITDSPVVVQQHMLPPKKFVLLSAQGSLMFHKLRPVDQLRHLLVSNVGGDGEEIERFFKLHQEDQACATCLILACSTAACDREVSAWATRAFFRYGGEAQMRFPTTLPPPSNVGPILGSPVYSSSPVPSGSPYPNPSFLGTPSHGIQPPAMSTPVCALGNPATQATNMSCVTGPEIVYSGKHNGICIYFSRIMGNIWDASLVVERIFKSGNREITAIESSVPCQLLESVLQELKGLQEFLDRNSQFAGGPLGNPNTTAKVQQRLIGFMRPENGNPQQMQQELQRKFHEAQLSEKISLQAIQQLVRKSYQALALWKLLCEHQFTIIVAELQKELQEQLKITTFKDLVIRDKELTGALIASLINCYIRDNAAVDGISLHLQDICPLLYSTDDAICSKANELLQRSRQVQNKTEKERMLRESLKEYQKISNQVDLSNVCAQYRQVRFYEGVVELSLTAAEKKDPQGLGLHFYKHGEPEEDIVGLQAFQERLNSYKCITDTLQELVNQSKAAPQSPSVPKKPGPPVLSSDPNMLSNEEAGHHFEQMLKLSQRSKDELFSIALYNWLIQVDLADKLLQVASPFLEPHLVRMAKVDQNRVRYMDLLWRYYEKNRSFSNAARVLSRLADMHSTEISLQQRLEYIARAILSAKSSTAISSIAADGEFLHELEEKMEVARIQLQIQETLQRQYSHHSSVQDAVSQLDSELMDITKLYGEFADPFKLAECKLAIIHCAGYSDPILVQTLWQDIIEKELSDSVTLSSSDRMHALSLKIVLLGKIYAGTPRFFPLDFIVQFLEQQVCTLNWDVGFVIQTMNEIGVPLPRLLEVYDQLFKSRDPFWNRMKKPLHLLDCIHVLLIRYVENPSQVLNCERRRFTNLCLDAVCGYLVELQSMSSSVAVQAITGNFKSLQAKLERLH
Chain of UniProt Q9BXW6 (Q9BXW6 whole entry, looked up): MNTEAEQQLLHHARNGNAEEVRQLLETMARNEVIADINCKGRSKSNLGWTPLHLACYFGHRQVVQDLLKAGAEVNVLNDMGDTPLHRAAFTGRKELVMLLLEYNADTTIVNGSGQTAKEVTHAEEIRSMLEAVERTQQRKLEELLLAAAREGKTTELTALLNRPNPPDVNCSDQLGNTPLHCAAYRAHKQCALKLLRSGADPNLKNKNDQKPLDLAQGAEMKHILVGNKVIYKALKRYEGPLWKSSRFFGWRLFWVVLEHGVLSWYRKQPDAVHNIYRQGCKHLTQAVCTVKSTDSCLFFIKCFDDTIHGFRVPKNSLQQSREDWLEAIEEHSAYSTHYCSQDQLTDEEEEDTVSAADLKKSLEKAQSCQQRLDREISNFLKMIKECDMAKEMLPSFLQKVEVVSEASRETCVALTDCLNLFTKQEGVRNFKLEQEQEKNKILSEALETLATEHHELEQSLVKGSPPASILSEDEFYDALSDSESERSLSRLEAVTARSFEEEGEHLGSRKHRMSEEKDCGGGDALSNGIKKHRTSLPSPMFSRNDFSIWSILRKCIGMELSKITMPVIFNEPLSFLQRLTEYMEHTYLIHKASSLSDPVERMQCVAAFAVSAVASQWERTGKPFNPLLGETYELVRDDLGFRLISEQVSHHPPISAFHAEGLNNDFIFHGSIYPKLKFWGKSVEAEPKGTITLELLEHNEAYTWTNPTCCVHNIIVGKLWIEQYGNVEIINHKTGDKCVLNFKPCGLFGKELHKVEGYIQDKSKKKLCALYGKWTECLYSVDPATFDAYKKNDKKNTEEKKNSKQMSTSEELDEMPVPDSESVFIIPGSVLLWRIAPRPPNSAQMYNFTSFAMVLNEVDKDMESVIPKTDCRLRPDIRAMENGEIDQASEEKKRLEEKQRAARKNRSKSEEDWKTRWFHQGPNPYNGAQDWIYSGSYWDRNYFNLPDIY
Chain of UniProt Q9H857 (Q9H857 whole entry): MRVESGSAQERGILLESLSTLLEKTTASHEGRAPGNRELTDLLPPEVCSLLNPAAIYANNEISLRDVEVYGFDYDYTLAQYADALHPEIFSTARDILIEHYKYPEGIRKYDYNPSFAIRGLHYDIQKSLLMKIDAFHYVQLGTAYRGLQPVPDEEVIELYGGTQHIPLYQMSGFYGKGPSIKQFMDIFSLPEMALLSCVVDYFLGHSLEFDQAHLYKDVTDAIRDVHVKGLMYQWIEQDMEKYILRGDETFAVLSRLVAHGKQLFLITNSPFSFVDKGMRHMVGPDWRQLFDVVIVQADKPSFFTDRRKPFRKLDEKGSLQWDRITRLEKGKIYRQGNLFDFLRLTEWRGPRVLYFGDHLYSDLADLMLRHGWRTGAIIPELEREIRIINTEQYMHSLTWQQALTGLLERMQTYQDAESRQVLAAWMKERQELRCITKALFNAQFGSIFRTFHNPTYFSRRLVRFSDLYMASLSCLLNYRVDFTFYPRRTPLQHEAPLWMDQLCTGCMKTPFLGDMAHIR
Chain of UniProt P61970 (P61970 whole entry, looked up): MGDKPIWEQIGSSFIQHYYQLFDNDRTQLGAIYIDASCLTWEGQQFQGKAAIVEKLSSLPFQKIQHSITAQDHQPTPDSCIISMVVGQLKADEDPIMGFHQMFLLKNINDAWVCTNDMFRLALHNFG
Chain of UniProt O96028 (O96028 whole entry, looked up): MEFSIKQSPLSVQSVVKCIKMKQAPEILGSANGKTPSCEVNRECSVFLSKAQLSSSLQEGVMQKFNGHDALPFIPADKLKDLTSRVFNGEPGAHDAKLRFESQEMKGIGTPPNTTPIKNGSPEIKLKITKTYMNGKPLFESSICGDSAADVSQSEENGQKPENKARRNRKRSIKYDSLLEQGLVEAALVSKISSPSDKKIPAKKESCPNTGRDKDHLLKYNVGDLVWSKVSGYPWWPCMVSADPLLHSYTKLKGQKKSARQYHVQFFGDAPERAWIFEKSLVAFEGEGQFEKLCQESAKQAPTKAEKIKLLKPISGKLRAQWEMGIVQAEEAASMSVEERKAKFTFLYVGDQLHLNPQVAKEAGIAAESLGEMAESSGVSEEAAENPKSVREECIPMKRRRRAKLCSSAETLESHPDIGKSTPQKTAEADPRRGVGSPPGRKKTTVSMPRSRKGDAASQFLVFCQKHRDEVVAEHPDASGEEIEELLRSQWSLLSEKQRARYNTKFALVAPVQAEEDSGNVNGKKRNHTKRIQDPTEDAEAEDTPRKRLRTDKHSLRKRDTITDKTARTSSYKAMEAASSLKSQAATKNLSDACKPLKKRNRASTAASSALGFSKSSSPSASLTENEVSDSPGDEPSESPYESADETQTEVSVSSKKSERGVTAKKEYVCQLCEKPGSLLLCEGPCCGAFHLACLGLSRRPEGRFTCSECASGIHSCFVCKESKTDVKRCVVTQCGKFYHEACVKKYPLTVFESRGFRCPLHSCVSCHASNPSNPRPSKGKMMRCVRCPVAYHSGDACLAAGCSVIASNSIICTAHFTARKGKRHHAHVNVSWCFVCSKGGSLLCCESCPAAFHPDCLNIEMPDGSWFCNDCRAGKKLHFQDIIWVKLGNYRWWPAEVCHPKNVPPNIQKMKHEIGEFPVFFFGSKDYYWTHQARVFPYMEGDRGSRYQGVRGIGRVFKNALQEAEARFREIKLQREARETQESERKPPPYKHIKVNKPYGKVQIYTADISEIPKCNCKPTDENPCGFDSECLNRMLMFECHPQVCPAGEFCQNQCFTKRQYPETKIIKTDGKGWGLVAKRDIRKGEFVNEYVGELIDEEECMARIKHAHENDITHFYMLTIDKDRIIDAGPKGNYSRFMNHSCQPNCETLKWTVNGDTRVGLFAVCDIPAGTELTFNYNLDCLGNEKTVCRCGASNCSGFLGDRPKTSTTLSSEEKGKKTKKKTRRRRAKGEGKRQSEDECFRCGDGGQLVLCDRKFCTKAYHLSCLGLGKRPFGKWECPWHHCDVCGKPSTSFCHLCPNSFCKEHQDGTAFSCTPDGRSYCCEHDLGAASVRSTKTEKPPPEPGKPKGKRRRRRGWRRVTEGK
Chain of UniProt O00151 (O00151 whole entry, looked up): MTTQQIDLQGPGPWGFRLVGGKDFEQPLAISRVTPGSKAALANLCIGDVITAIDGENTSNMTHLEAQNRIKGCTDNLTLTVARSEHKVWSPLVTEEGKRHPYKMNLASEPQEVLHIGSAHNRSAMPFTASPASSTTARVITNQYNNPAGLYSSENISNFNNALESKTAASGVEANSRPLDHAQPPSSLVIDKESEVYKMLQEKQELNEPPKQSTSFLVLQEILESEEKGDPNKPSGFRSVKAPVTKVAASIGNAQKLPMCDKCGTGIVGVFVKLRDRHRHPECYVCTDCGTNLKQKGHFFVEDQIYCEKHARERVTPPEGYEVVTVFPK
Chain of UniProt P19404 (P19404 whole entry): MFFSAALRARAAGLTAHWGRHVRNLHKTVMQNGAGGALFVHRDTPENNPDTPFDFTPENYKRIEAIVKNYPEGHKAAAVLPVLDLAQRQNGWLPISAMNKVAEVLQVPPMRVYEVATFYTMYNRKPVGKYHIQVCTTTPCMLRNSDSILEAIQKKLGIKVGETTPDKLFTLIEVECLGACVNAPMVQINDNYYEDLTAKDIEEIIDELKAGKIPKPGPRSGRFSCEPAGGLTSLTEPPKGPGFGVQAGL

Q: Which “probe-labelled cysteine peptide fold change” value (10 µM) does the source give for “NDUFV2_P19404_135+140_YHIQVCTTTPCMLR (UniProt P19404)” here?
A: The value was 0.0444.

Q: What about the “probe-labelled cysteine peptide fold change” value (50 µM) of the same target?
A: Its value is -0.234.

Q: With “PALD1_Q9ULE6_631_IPMPDFCAPREEDFDQLLEALR (UniProt Q9ULE6)” as the target, how does the “probe-labelled cysteine peptide fold change” value (10 µM) read?
A: The value was 0.052.

Q: And the “probe-labelled cysteine peptide fold change” value (50 µM)?
A: Its value is 0.057.

Q: What does the source list for “NT5DC2_Q9H857_475_FSDLYMASLSCLLNYR (UniProt Q9H857)”?
A: probe-labelled cysteine peptide fold change (10 µM): 0.0123; probe-labelled cysteine peptide fold change (50 µM): 0.0662

Q: “NSUN5_Q96P11_308_YHEVHYILLDPSCSGSGMPSR (UniProt Q96P11)” was tested. Which “probe-labelled cysteine peptide fold change” value (10 µM) did it give?
A: The value was -0.725.

Q: What about the “probe-labelled cysteine peptide fold change” value (50 µM) of the same target?
A: The value was -0.0597.

Q: What does the source list for “NSD2_O96028_1102_KGEFVNEYVGELIDEEECMAR (UniProt O96028)”?
A: probe-labelled cysteine peptide fold change (10 µM): -0.163; probe-labelled cysteine peptide fold change (50 µM): -0.0932

Q: With “NUP188_Q5SRE5_161_VEYADCVDK (UniProt Q5SRE5)” as the target, how does the “probe-labelled cysteine peptide fold change” value (10 µM) read?
A: The value was 0.394.

Q: What about the “probe-labelled cysteine peptide fold change” value (50 µM) of the same target?
A: Its value is 0.321.

Q: How did the “probe-labelled cysteine peptide fold change” value (10 µM) turn out when “NUP155_O75694_373_LYFSTCPFR (UniProt O75694)” was run?
A: The value was 0.15.

Q: And the “probe-labelled cysteine peptide fold change” value (50 µM)?
A: Its value is 0.262.

Q: Which “probe-labelled cysteine peptide fold change” value (10 µM) does the source give for “NLRX1_Q86UT6_779_DLRDLLLHDQCQITTLR (UniProt Q86UT6)” here?
A: The value was -0.173.

Q: And the “probe-labelled cysteine peptide fold change” value (50 µM)?
A: Its value is -0.114.

Q: How did the “probe-labelled cysteine peptide fold change” value (10 µM) turn out when “NUTF2_P61970_80_IQHSITAQDHQPTPDSCIISMVVGQLKADEDPIMGFHQMFLLK (UniProt P61970)” was run?
A: Its value is -0.758.

Q: And the “probe-labelled cysteine peptide fold change” value (50 µM)?
A: The value was -0.409.

Q: What does the source list for “NCKIPSD_Q9NZQ3_138_QPNGVCR (UniProt Q9NZQ3)”?
A: probe-labelled cysteine peptide fold change (10 µM): -0.0933; probe-labelled cysteine peptide fold change (50 µM): -0.32

Q: For “PDLIM1_O00151_286_HRHPECYVCTDCGTNLK (UniProt O00151)”, which “probe-labelled cysteine peptide fold change” value (10 µM) is on record?
A: Its value is 0.117.

Q: What about the “probe-labelled cysteine peptide fold change” value (50 µM) of the same target?
A: Its value is 0.192.

Q: Which results are given for “OSBPL1A_Q9BXW6_340_EDWLEAIEEHSAYSTHYCSQDQLTDEEEEDTVSAADLKK (UniProt Q9BXW6)”?
A: probe-labelled cysteine peptide fold change (10 µM): 0.199; probe-labelled cysteine peptide fold change (50 µM): -0.153

Q: How did the “probe-labelled cysteine peptide fold change” value (10 µM) turn out when “PCDH17_O14917_335_DLGPNPIPAHCK (UniProt O14917)” was run?
A: The value was 0.6.

Q: And the “probe-labelled cysteine peptide fold change” value (50 µM)?
A: The value was 0.546.
